# How the values were obtained:
# Test in all cases: SPOT peptide array binding signal intensity (averaged, normalized) (arbitrary units (background-subtracted, floor 0; scale differs between SH3 domains)); higher = stronger binding of the SH3 domain to the peptide
# AgAbp1 = biological target: AgAbp1
# In short: (§1)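 The binding signal is the normalized, background-subtracted spot intensity averaged over replicates; its arbitrary units differ between domains. It was obtained by incubating 10 μg/ml GST-fused SH3 domains from four yeast species overnight at 4°C in TBS-based blocking buffer on cellulose membranes with synthetic 15-mer peptides, cysteines replaced by serines, then detecting with anti-GST antibody, HRP anti-mouse secondary and luminol.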
# AgBbc1 = biological target: AgBbc1
# In short: as §1
# AgBem1-D1 = biological target: AgBem1-D1
# In short: as §1
# AgBzz1-D1 = biological target: AgBzz1-D1
# In short: as §1
# AgBzz1-D2 = biological target: AgBzz1-D2
# In short: as §1
# AgCyk3 = biological target: AgCyk3
# In short: as §1
# AgFus1 = biological target: AgFus1
# In short: as §1
# AgHof1 = biological target: AgHof1
# In short: as §1
# AgHse1 = biological target: AgHse1
# In short: as §1
# AgLsb1 = biological target: AgLsb1
# In short: as §1
# AgLsb4 = biological target: AgLsb4
# In short: as §1
# AgMyo5 = biological target: AgMyo5
# In short: as §1
# AgNbp2 = biological target: AgNbp2
# In short: as §1
# AgRvs167 = biological target: AgRvs167
# In short: as §1
# AgSho1 = biological target: AgSho1
# In short: as §1
# AgSla1-D1-D2 = biological target: AgSla1-D1-D2
# In short: as §1
# AgSla1-D3 = biological target: AgSla1-D3
# In short: as §1
# CaAbp1-D1 = biological target: CaAbp1-D1
# In short: as §1
# CaAbp1-D2 = biological target: CaAbp1-D2
# In short: as §1
# CaBbc1 = biological target: CaBbc1
# In short: as §1
# CaBem1-D1 = biological target: CaBem1-D1
# In short: as §1
# CaBzz1-D1 = biological target: CaBzz1-D1
# In short: as §1
# CaBzz1-D2 = biological target: CaBzz1-D2
# In short: as §1
# CaCyk3 = biological target: CaCyk3
# In short: as §1
# CaFus1 = biological target: CaFus1
# In short: as §1
# CaHof1 = biological target: CaHof1
# In short: as §1
# CaHse1 = biological target: CaHse1
# In short: as §1
# CaLsb1 = biological target: CaLsb1
# In short: as §1
# CaLsb4 = biological target: CaLsb4
# In short: as §1
# CaMyo5 = biological target: CaMyo5
# In short: as §1
# CaNbp2 = biological target: CaNbp2
# In short: as §1
# CaRvs167 = biological target: CaRvs167
# In short: as §1
# CaRvs167-3 = biological target: CaRvs167-3
# In short: as §1
# CaSho1 = biological target: CaSho1
# In short: as §1
# CaSla1-D1-D2 = biological target: CaSla1-D1-D2
# In short: as §1
# CaSla1-D3 = biological target: CaSla1-D3
# In short: as §1
# ScAbp1 = biological target: ScAbp1
# In short: as §1
# ScBbc1 = biological target: ScBbc1
# In short: as §1
# ScBem1-D1 = biological target: ScBem1-D1
# In short: as §1
# ScBzz1-D1 = biological target: ScBzz1-D1
# In short: as §1
# ScBzz1-D2 = biological target: ScBzz1-D2
# In short: as §1
# ScCyk3 = biological target: ScCyk3
# In short: as §1
# ScFus1 = biological target: ScFus1
# In short: as §1
# ScHof1 = biological target: ScHof1
# In short: as §1
# ScHse1 = biological target: ScHse1
# In short: as §1
# ScLsb1 = biological target: ScLsb1
# In short: as §1
# ScLsb2 = biological target: ScLsb2
# In short: as §1
# ScLsb3 = biological target: ScLsb3
# In short: as §1
# ScLsb4 = biological target: ScLsb4
# In short: as §1
# ScMyo3 = biological target: ScMyo3
# In short: as §1
# ScMyo5 = biological target: ScMyo5
# In short: as §1
# ScNbp2 = biological target: ScNbp2
# In short: as §1
# ScPex13 = biological target: ScPex13
# In short: as §1
# ScRvs167 = biological target: ScRvs167
# In short: as §1
# ScSho1 = biological target: ScSho1
# In short: as §1
# ScSla1-D1-D2 = biological target: ScSla1-D1-D2
# In short: as §1
# ScSla1-D3 = biological target: ScSla1-D3
# In short: as §1
# SpAbp1-D1 = biological target: SpAbp1-D1
# In short: as §1
# SpBbc1 = biological target: SpBbc1
# In short: as §1
# SpBzz1-D1 = biological target: SpBzz1-D1
# In short: as §1
# SpBzz1-D2 = biological target: SpBzz1-D2
# In short: as §1
# SpCyk3 = biological target: SpCyk3
# In short: as §1
# SpHof1 = biological target: SpHof1
# In short: as §1
# SpHof1-2 = biological target: SpHof1-2
# In short: as §1
# SpHof1-3 = biological target: SpHof1-3
# In short: as §1
# SpHse1 = biological target: SpHse1
# In short: as §1
# SpLsb1 = biological target: SpLsb1
# In short: as §1
# SpLsb4 = biological target: SpLsb4
# In short: as §1
# SpMyo1 = biological target: SpMyo1
# In short: as §1
# SpNbp2 = biological target: SpNbp2
# In short: as §1
# SpPex13 = biological target: SpPex13
# In short: as §1
# SpRvs167 = biological target: SpRvs167
# In short: as §1
# SpSla1-D1-D2 = biological target: SpSla1-D1-D2
# In short: as §1
# SpSla1-D3 = biological target: SpSla1-D3
# In short: as §1
binder,measurement,setting,value
RRGPAPPPPPRASRP,SPOT peptide array binding signal intensity,AgAbp1,181
same,SPOT peptide array binding signal intensity,AgBbc1,646
same,SPOT peptide array binding signal intensity,AgBem1-D1,410
same,SPOT peptide array binding signal intensity,AgBzz1-D1,582
same,SPOT peptide array binding signal intensity,AgBzz1-D2,164
same,SPOT peptide array binding signal intensity,AgCyk3,2
same,SPOT peptide array binding signal intensity,AgFus1,23
same,SPOT peptide array binding signal intensity,AgHof1,63.8
same,SPOT peptide array binding signal intensity,AgHse1,32.5
same,SPOT peptide array binding signal intensity,AgLsb1,80.2
same,SPOT peptide array binding signal intensity,AgLsb4,485
same,SPOT peptide array binding signal intensity,AgMyo5,89
same,SPOT peptide array binding signal intensity,AgNbp2,205
same,SPOT peptide array binding signal intensity,AgRvs167,339
same,SPOT peptide array binding signal intensity,AgSho1,13
same,SPOT peptide array binding signal intensity,AgSla1-D1-D2,21
same,SPOT peptide array binding signal intensity,AgSla1-D3,14
same,SPOT peptide array binding signal intensity,CaAbp1-D1,1290
same,SPOT peptide array binding signal intensity,CaAbp1-D2,281
same,SPOT peptide array binding signal intensity,CaBbc1,1160
same,SPOT peptide array binding signal intensity,CaBem1-D1,1890
same,SPOT peptide array binding signal intensity,CaBzz1-D1,3450
same,SPOT peptide array binding signal intensity,CaBzz1-D2,2600
same,SPOT peptide array binding signal intensity,CaCyk3,216
same,SPOT peptide array binding signal intensity,CaFus1,124
same,SPOT peptide array binding signal intensity,CaHof1,6.5
same,SPOT peptide array binding signal intensity,CaHse1,6.75
same,SPOT peptide array binding signal intensity,CaLsb1,0.75
same,SPOT peptide array binding signal intensity,CaLsb4,1000
same,SPOT peptide array binding signal intensity,CaMyo5,9
same,SPOT peptide array binding signal intensity,CaNbp2,209
same,SPOT peptide array binding signal intensity,CaRvs167,805
same,SPOT peptide array binding signal intensity,CaRvs167-3,11
same,SPOT peptide array binding signal intensity,CaSho1,18.5
same,SPOT peptide array binding signal intensity,CaSla1-D1-D2,2130
same,SPOT peptide array binding signal intensity,CaSla1-D3,143
same,SPOT peptide array binding signal intensity,ScAbp1,272
same,SPOT peptide array binding signal intensity,ScBbc1,150
same,SPOT peptide array binding signal intensity,ScBem1-D1,6
same,SPOT peptide array binding signal intensity,ScBzz1-D1,457
same,SPOT peptide array binding signal intensity,ScBzz1-D2,68.5
same,SPOT peptide array binding signal intensity,ScCyk3,16
same,SPOT peptide array binding signal intensity,ScFus1,12.5
same,SPOT peptide array binding signal intensity,ScHof1,12.2
same,SPOT peptide array binding signal intensity,ScHse1,28.5
same,SPOT peptide array binding signal intensity,ScLsb1,132
same,SPOT peptide array binding signal intensity,ScLsb2,54
same,SPOT peptide array binding signal intensity,ScLsb3,1380
same,SPOT peptide array binding signal intensity,ScLsb4,892
same,SPOT peptide array binding signal intensity,ScMyo3,160
same,SPOT peptide array binding signal intensity,ScMyo5,279
same,SPOT peptide array binding signal intensity,ScNbp2,158
same,SPOT peptide array binding signal intensity,ScPex13,1150
same,SPOT peptide array binding signal intensity,ScRvs167,2010
same,SPOT peptide array binding signal intensity,ScSho1,668
same,SPOT peptide array binding signal intensity,ScSla1-D1-D2,4710
same,SPOT peptide array binding signal intensity,ScSla1-D3,8.25
same,SPOT peptide array binding signal intensity,SpAbp1-D1,726
same,SPOT peptide array binding signal intensity,SpBbc1,24
same,SPOT peptide array binding signal intensity,SpBzz1-D1,1820
same,SPOT peptide array binding signal intensity,SpBzz1-D2,340
same,SPOT peptide array binding signal intensity,SpCyk3,13
same,SPOT peptide array binding signal intensity,SpHof1,52
same,SPOT peptide array binding signal intensity,SpHof1-2,27.8
same,SPOT peptide array binding signal intensity,SpHof1-3,420
same,SPOT peptide array binding signal intensity,SpHse1,37.8
same,SPOT peptide array binding signal intensity,SpLsb1,107
same,SPOT peptide array binding signal intensity,SpLsb4,1730
same,SPOT peptide array binding signal intensity,SpMyo1,391
same,SPOT peptide array binding signal intensity,SpNbp2,15.5
same,SPOT peptide array binding signal intensity,SpPex13,2
same,SPOT peptide array binding signal intensity,SpRvs167,2270
same,SPOT peptide array binding signal intensity,SpSla1-D1-D2,571
same,SPOT peptide array binding signal intensity,SpSla1-D3,≤ 0
IVNKPLPPLPVAGSS,SPOT peptide array binding signal intensity,AgAbp1,177
same,SPOT peptide array binding signal intensity,AgBbc1,≤ 0
same,SPOT peptide array binding signal intensity,AgBem1-D1,5.5
same,SPOT peptide array binding signal intensity,AgBzz1-D1,30
same,SPOT peptide array binding signal intensity,AgBzz1-D2,17.5
same,SPOT peptide array binding signal intensity,AgCyk3,≤ 0
same,SPOT peptide array binding signal intensity,AgFus1,1.5
same,SPOT peptide array binding signal intensity,AgHof1,748
same,SPOT peptide array binding signal intensity,AgHse1,17.5
same,SPOT peptide array binding signal intensity,AgLsb1,≤ 0
same,SPOT peptide array binding signal intensity,AgLsb4,7.5
same,SPOT peptide array binding signal intensity,AgMyo5,≤ 0
same,SPOT peptide array binding signal intensity,AgNbp2,≤ 0
same,SPOT peptide array binding signal intensity,AgRvs167,2.33
same,SPOT peptide array binding signal intensity,AgSho1,6850
same,SPOT peptide array binding signal intensity,AgSla1-D1-D2,1
same,SPOT peptide array binding signal intensity,AgSla1-D3,≤ 0
same,SPOT peptide array binding signal intensity,CaAbp1-D1,21.5
same,SPOT peptide array binding signal intensity,CaAbp1-D2,48
same,SPOT peptide array binding signal intensity,CaBbc1,≤ 0
same,SPOT peptide array binding signal intensity,CaBem1-D1,≤ 0
same,SPOT peptide array binding signal intensity,CaBzz1-D1,459
same,SPOT peptide array binding signal intensity,CaBzz1-D2,≤ 0
same,SPOT peptide array binding signal intensity,CaCyk3,0.5
same,SPOT peptide array binding signal intensity,CaFus1,232
same,SPOT peptide array binding signal intensity,CaHof1,55.2
same,SPOT peptide array binding signal intensity,CaHse1,1300
same,SPOT peptide array binding signal intensity,CaLsb1,≤ 0
same,SPOT peptide array binding signal intensity,CaLsb4,≤ 0
same,SPOT peptide array binding signal intensity,CaMyo5,≤ 0
same,SPOT peptide array binding signal intensity,CaNbp2,≤ 0
same,SPOT peptide array binding signal intensity,CaRvs167,1.17
same,SPOT peptide array binding signal intensity,CaRvs167-3,≤ 0
same,SPOT peptide array binding signal intensity,CaSho1,6570
same,SPOT peptide array binding signal intensity,CaSla1-D1-D2,338
same,SPOT peptide array binding signal intensity,CaSla1-D3,0.5
same,SPOT peptide array binding signal intensity,ScAbp1,378
same,SPOT peptide array binding signal intensity,ScBbc1,0.25
same,SPOT peptide array binding signal intensity,ScBem1-D1,≤ 0
same,SPOT peptide array binding signal intensity,ScBzz1-D1,≤ 0
same,SPOT peptide array binding signal intensity,ScBzz1-D2,≤ 0
same,SPOT peptide array binding signal intensity,ScCyk3,≤ 0
same,SPOT peptide array binding signal intensity,ScFus1,10
same,SPOT peptide array binding signal intensity,ScHof1,1300
same,SPOT peptide array binding signal intensity,ScHse1,32
same,SPOT peptide array binding signal intensity,ScLsb1,≤ 0
same,SPOT peptide array binding signal intensity,ScLsb2,≤ 0
same,SPOT peptide array binding signal intensity,ScLsb3,154
same,SPOT peptide array binding signal intensity,ScLsb4,≤ 0
same,SPOT peptide array binding signal intensity,ScMyo3,≤ 0
same,SPOT peptide array binding signal intensity,ScMyo5,≤ 0
same,SPOT peptide array binding signal intensity,ScNbp2,≤ 0
same,SPOT peptide array binding signal intensity,ScPex13,2500
same,SPOT peptide array binding signal intensity,ScRvs167,97.8
same,SPOT peptide array binding signal intensity,ScSho1,7450
same,SPOT peptide array binding signal intensity,ScSla1-D1-D2,288
same,SPOT peptide array binding signal intensity,ScSla1-D3,1.5
same,SPOT peptide array binding signal intensity,SpAbp1-D1,1580
same,SPOT peptide array binding signal intensity,SpBbc1,1
same,SPOT peptide array binding signal intensity,SpBzz1-D1,159

# Reference: the supplement of paper PMC4466140
